Screens as filed in PubChem.
This is a sample that favours compounds with a hit; in the whole collection about 21% have one here.
NS1 inh: influenza NS1 inhibition; Potency, µM (top dose mostly 46.1 µM); 270,000 compounds, 0.4% hits; note: actives are rising curves; nearly all actives have a fitted effect of over 50% in size
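A cell-based growth assay was used: compounds that relieve NS1-induced slow growth of budding yeast raise OD600. Assay medium was yeast nitrogen base with ammonium sulphate and -URA supplement, pH 6.0, with 2% galactose.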
Cycloheximide cs: affects cycloheximide protein synthesis inhibition readout, counter-screen. cell reporter, cycloheximide protein synthesis inhibition counterscreen. 300,000 compounds, 12% hits. max response, %. AID 2314; in the data active = max response mostly above about 13%, no sharp cut-off; inactive = mostly below about 14%; note: read at 38.3 µM for the half of the compounds with a filed dose
Pf growth 96h: inhibits malaria parasite growth, 96 h; Potency, µM (doses to about 28.7 µM), actives largely listed as inhibitors; 320,000 compounds, 6.9% hits; P. falciparum luciferase reporter growth, 96 h; active = well fitted inhibition curve with a large enough effect; inconclusive = small, poorly fitted or top-dose-only effect, or another doubt; inactive = no such curve, though single readings can be large or run the other way
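Infected RBCs, 2% Hct / 0.05% parasitemia final; luciferase-reporter P. falciparum; cpd 96 h, 37 C, 5% CO2; luciferase detection reagent; luminescence.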
Pf growth 48h: inhibits P. falciparum growth in the first generation, 48 h | P. falciparum luciferase growth in erythrocytes, 48 h | Potency, µM (highest dose often 28.7 µM), hits mostly inhibitors | 310,000 compounds, 5.9% hits; active = well fitted inhibition curve with a large enough effect; inconclusive = small, poorly fitted or top-dose-only effect, or another doubt; inactive = no such curve, though single readings can be large or run the other way
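Cell-based growth assay: transgenic P. falciparum expressing firefly luciferase, cultured in red cells within RPMI 1640 containing 0.5% w/v Albumax, 24 mM bicarbonate and gentamycin. A drop in luciferase activity indicates inhibition.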
Shiga inhibitor: blocks Shiga toxin action in Vero cells; Vero cells, Shiga toxin protein synthesis inhibition reporter; 290,000 compounds, 9.2% hits; inhibition, % at 38.7 µM; AID 2315; in the data active = inhibition mostly above about 28%, no sharp cut-off; inactive = mostly below about 43%
SARS PLP yeast: SARS-CoV PLP inhibition in yeast | S. cerevisiae expressing SARS-CoV PLpro, growth rescue | Potency, µM (highest dose often 32.9 µM), most hits filed as activators | 330,000 compounds, 0.19% hits; note: nearly all actives have a fitted effect of over 55% in size
Large screens that a line does not name were inactive. Unless noted, calls come from the whole dose curve.

CCSc1nnc(NC(=O)C2CSC3(C)CCC(=O)N23)s1 (stereo not given)	none (no result: NS1 inh, Cycloheximide cs, Pf growth 96h, Pf growth 48h, Shiga inhibitor)
CC#C[C@]1(O)CC[C@H]2[C@@H]3CCC4=CC(=O)CCC4=C3[C@@H](c3ccc(N(C)C)cc3)C[C@@]21C	Pf growth 96h 6.7µM, Pf growth 48h 13µM
Cc1cc(=O)oc2c(C)c(OCC(=O)c3ccccc3)ccc12	none
CNC(=O)/C(C#N)=C/c1c(N(Cc2ccccc2)Cc2ccccc2)nc2c(C)cccn2c1=O	NS1 inh inconclusive, Pf growth 96h 2.9µM, Pf growth 48h 13µM
CSc1ccccc1OCc1cc(C(=O)N2CCC[C@H]2C(N)=O)no1	Pf growth 96h inconclusive
Cc1ccc(C)c(NC(=O)COc2cccc3c2CCN(Cc2ccccc2)C3=O)c1	Pf growth 96h inconclusive
c1ccc2c(-c3nnc(SCc4cn5ccccc5n4)o3)c[nH]c2c1	Pf growth 96h 12µM (no result: Pf growth 48h)
COc1ccc2c(c1)sc(N)[n+]2Cc1cc(C)cc2cccnc12	Pf growth 96h inconclusive, Pf growth 48h 9.3µM
CC1CC(CN)CC(CO)C1 (stereo not given)	none
CCn1c(SCC(=O)N2CCC(C)CC2)nc2c(c1=O)SC(C)C2 (stereo not given)	Pf growth 96h 6.6µM, Pf growth 48h inconclusive
O=C1Cc2cc(CCN3CCN(c4nsc5ccccc45)CC3)c(Cl)cc2N1	none (no result: NS1 inh, Pf growth 96h, Pf growth 48h)
CCCN(CCC)CCNC(=O)CN1C(=O)COc2ccc(S(=O)(=O)N3CCOCC3)cc21	Pf growth 96h inconclusive
CC(=O)Nc1ccc(C2Nc3cc(C)c(C)cc3NC3=C2C(=O)CC(C)(C)C3)cc1 (stereo not given)	Cycloheximide cs 36, Pf growth 96h 8.3µM, Shiga inhibitor 40
CCSc1nc2sc3c(c2c(=O)n1C1CCCCC1)CCN(C)C3	Pf growth 48h 1.31µM
CCOC(=O)c1sc(Nc2ccc(C)cc2C)nc1C	Cycloheximide cs 18, Pf growth 48h inconclusive (no result: Pf growth 96h)
Cc1ccc(OCC(=O)Nc2cccc(-c3nnc(-c4ccccc4)o3)c2)c(C)c1	Pf growth 96h inconclusive
C[C@H]1C[C@@H](C)C(=O)[C@@H]([C@H](O)CC2CC(=O)NC(=O)C2)C1	Pf growth 96h inconclusive, Pf growth 48h 0.0329µM
Cc1nnc2c(N3CCN(C(=O)c4ccco4)CC3)nc3ccccc3n12	none
COc1ccc(C2C(C(=O)Nc3cc(OC)c(OC)c(OC)c3)c3ccccc3C(=O)N2C)cc1 (stereo not given)	Pf growth 48h 2.1µM (no result: NS1 inh)
O=C1CC(c2ccccc2Oc2cccc(Cl)c2)C(n2cncn2)C(=O)C1C1NCCc2ccccc21 (stereo not given)	none
COc1ccccc1-c1cc(C(=O)NCCc2ccccc2)no1	Cycloheximide cs 54, Shiga inhibitor 147 (no result: Pf growth 96h, Pf growth 48h)
O=C(NCC1CCCO1)/C(=C\c1ccccc1F)NC(=O)c1ccccc1 (stereo not given)	none
c1ccc2sc(N3CCCN(Cc4nc(-c5cnccn5)no4)CC3)nc2c1	Pf growth 96h inconclusive
CCC(=O)N1CCN(c2ccccc2NC(=O)c2ccc(-c3cccc([N+](=O)[O-])c3)o2)CC1	Pf growth 48h 8.28µM
CCCC[C@]12Cc3cc(C#N)ccc3C(O1)c1c(cc(-c3ccccc3)oc1=O)O2	NS1 inh inconclusive, Pf growth 96h inconclusive, Pf growth 48h inconclusive
CCOc1ccc(/C(O)=C2/C(=O)C(=O)N(CC3CCCO3)C2c2ccc(C)o2)cc1 (stereo not given)	none
Brc1ccc2[nH]c3c(NCc4ccccn4)ncnc3c2c1	Pf growth 96h inconclusive, Pf growth 48h inconclusive
CC(OC(=O)c1cc(Br)ccc1O)C(=O)NC1(C#N)CCCCC1 (stereo not given)	none (no result: NS1 inh, Cycloheximide cs, Shiga inhibitor)
COc1ccc(-c2csc(/N=C/N(C)C)n2)cc1OC	Cycloheximide cs 18
COc1ccc(N(CC(=O)Nc2ccc3c(c2)OCCO3)S(=O)(=O)c2c(C)noc2C)cc1	NS1 inh inconclusive, Cycloheximide cs 11, Pf growth 48h inconclusive
CC(C)(C)c1nc2ccccc2[nH]1	none (no result: Pf growth 48h)
CC1CCc2c(sc(NC(=O)CSc3ncn[nH]3)c2C#N)C1 (stereo not given)	none
Cc1ccc(NC(=O)CNS(=O)(=O)c2cccs2)cc1F	Cycloheximide cs 80.0, Shiga inhibitor 79.0 (no result: Pf growth 96h)
FC(F)(F)c1ccc(CN2C[C@@H]3C(c4ccccc4)C4(c5cccnc5)CC3(C4)[C@H]2c2ccccc2)cc1 (stereo not given in full)	Pf growth 96h 3.29µM, Pf growth 48h 2.33µM
COc1cc(OC)c(NC(=O)CN(C)S(=O)(=O)c2ccc(-c3ccc(=O)[nH]n3)s2)cc1Cl	Pf growth 48h 2.3µM, SARS PLP yeast inconclusive
COC(=O)c1cccc(N/C=C(\[N+](=O)[O-])S(=O)(=O)c2ccccc2)c1	none
Cc1c(Cl)cccc1S(=O)(=O)Nc1ccnn1C	none
Cc1cc(=O)[nH]c(SCC(=O)NC2CCCc3ccccc32)n1 (stereo not given)	Pf growth 48h inconclusive
COc1ccc(CC(=O)Nc2sc3c(c2C(N)=O)CCCC3)cc1	none (no result: Pf growth 48h)
